Screening data (PubChem BioAssay)
Most compounds without a hit are left out; they make up all but 1.2% or so of the library.
CCT modulator: cytosolic chaperonin activity modulation | purified chaperonin ATPase assay, HTRF ADP detection, 30 min | activity change, % (test concentration not listed), hits read low | 0.3% of 360,000 active | AID 651819; in the data active means activity change below about -30%
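TRiC at 40 or 20 nM final (batch-dependent) in 30 mM Tris pH 7.4, 100 mM KCl, 5 mM MgCl2, 1 mM DTT, with compound at single 76 uM and 10 uM ATP, 30 min at 37 deg C. ADP detected by HTRF Transcreener, 665/615 ratio.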
MmCpn inh: inhibitors of Methanococcus maripaludis chaperonin TRiC (MmCpn). purified Mm-Cpn ATPase, ADP Transcreener TR-FRET. Potency, µM (highest dose often 76.9 µM), most hits filed as inhibitors. 0.031% of 330,000 active. AID 504842; further: nearly all actives have a fitted effect of over 80% in size
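Inhibition of chaperonin ATP hydrolysis is measured as reduced ADP production, detected by competitive TR-FRET in which signal falls with ADP. Final enzyme 25 nM and ATP 10 uM, reacted 30 min at 37°C.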
gsp ag: gsp mutant agonism | gsp mutant cells, cAMP HTRF, 30 min | Potency, µM (titrated, usually from 76.9 µM), actives largely listed as activators | 0.13% of 340,000 active; active means well fitted activation curve with a large enough effect; inconclusive means small, poorly fitted or top-dose-only effect, or another doubt; inactive means no such curve, though single readings can be large or run the other way; cell line not stated here;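 further: phosphodiesterase inhibitor Ro 20-1724 added with compounds to block cAMP breakdown; nearly all actives have a fitted effect of over 60% in size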
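Cells in DMEM/10% FBS with G418 were pretreated with compounds in DMSO plus […] (300 uM stock) for 30 min at 37C. cAMP was measured by HTRF (cAMP-d2 plus anti-cAMP antibody-K) after 30 min at room temperature.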
RXFP1 ag: activates the human relaxin receptor RXFP1; Q9HBX9; HEK293T-RXFP1 cAMP TR-FRET, 30 min; response scale: percent of porcine relaxin response, buffer zero; Potency, µM (titrated, usually from 57.5 µM), hits mostly activators; 0.3% of 370,000 active; AID 2676; further: nearly all actives have a fitted effect of over 60% in size
Target sequence (Q9HBX9 whole entry, looked up): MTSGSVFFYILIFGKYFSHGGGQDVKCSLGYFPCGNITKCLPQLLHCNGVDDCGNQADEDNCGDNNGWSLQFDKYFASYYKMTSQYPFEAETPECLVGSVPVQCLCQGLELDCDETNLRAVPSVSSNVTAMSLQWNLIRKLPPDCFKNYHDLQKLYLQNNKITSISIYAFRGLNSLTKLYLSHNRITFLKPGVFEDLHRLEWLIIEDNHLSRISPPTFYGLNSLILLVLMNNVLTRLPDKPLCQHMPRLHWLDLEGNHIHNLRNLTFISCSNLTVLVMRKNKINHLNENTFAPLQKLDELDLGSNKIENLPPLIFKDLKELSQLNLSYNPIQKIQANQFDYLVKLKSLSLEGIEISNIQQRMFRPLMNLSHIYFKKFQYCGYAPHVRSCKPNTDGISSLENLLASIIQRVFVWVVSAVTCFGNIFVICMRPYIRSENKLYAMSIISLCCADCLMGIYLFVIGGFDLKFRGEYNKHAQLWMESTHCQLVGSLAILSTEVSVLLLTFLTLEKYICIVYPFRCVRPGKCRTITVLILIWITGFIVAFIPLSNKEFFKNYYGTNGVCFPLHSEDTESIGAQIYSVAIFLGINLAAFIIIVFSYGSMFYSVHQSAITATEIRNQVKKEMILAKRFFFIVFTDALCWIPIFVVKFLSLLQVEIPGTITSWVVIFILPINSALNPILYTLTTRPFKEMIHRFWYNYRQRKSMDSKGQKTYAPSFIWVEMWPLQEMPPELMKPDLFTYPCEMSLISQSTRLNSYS
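HEK293T cells stably expressing RXFP1 were pretreated with the PDE4 inhibitor Ro 20174, exposed to compounds for 30 min at 37C, lysed, and cAMP was read by TR-FRET. Data normalized to buffer (basal) and 29 nM porcine relaxin (100%).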
gsp antag: antagonists of gsp mutant (McCune-Albright syndrome) | Potency, µM (top dose mostly 76.9 µM), hits mostly inhibitors | gsp-mutant cells, cAMP HTRF, 30 min | 0.4% of 340,000 active; calls by dose curve; cell line not stated here;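 further: intracellular cAMP measured with PDE inhibitor Ro 20-1724 present during compound exposure; nearly all actives have a fitted effect of over 65% in size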
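HTRF cAMP read-out (cAMP-d2 plus anti-cAMP antibody-K in lysis buffer, 30 min RT). Before lysis, cells are exposed to compounds with […] for 30 min at 37C in DPBS containing Ca/Mg, BSA and Tween 20.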
RXFP1 antag: RXFP1 (human) relaxin receptor antagonism | Q9HBX9 | HEK293-RXFP1, relaxin-stimulated cAMP HTRF, 30 min; stronger effect = lower value | activity change, negative = inhibition, % at 57.5 µM | 0.59% of 350,000 active | AID 1259400;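 active means activity change of -60% or lower, but not beyond a set lower limit; inconclusive means change between -60% and -40%, or beyond the set limit; inactive means change above -40%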
Of the large screens only hits and unclear results are named; the others gave an inactive call; ! = not active in a repeat. Unless noted, the call rests on the fitted dose curve; in most records, active means well fitted curve in the direction sought with a large enough effect; inconclusive means small, poorly fitted or top-dose-only effect, or another doubt; inactive means no such curve, though single readings can be large; an effect the other way counts as inactive or inconclusive.

O=C(Oc1ccc(C(=S)N2CCOCC2)cc1)c1cccc(Cl)c1	CCT modulator -63.3
Cc1nc(-c2c(C(F)(F)F)noc2-c2ccc(O)cc2O)cs1	none
CCc1ccc(NC(=O)Cn2ccn(-c3ccc(OC)cc3)c(=O)c2=O)cc1	none (no result: CCT modulator, MmCpn inh, gsp ag, gsp antag)
O=C(COC(=O)C1CCN(S(=O)(=O)c2cccs2)CC1)NCc1ccccc1	none
Cc1ccccc1N1CCN(C(=O)c2ccccc2NC(=O)c2ccccc2C(=O)O)CC1	CCT modulator -66.2
CCCCn1c(N)c(N(CC(C)C)C(=O)c2cccc(S(=O)(=O)N3CCCCCC3)c2)c(=O)[nH]c1=O	CCT modulator -81.3
CCc1cccc(NC(=O)C2CCCN(S(=O)(=O)c3c(C)[nH]c(=O)[nH]c3=O)C2)c1 (stereo not given)	CCT modulator -41 (no result: MmCpn inh)
CCn1c2c(c(=N)c3c1CCC3)CCCC2	none
Cc1cccc2c1OCC/C2=N\NC(=O)COc1ccccc1	CCT modulator -32
Cc1ccc(CNC(=O)COC(=O)C2CCN(S(=O)(=O)c3cccs3)CC2)cc1	gsp ag inconclusive, gsp antag 35.5µM
COc1ccc(Cl)cc1NC(=O)CSc1nc(-c2ccco2)cc(C(F)(F)F)n1	none (no result: CCT modulator, MmCpn inh, gsp ag, gsp antag)
CCN(C(=O)COC(=O)/C(=C/c1ccccc1)n1nnnc1C)C1CCCCC1	CCT modulator -88, gsp ag inconclusive
CN(C)c1ccc(-c2[nH][nH]c(=O)c2NC(=O)c2ccccn2)cc1	CCT modulator -35.5 (no result: MmCpn inh, gsp ag, RXFP1 ag, gsp antag, RXFP1 antag)
COc1ccc(-n2c(-c3ccco3)nc3c(cnn3-c3ccccc3Cl)c2=O)cc1	none (no result: CCT modulator, MmCpn inh, gsp ag, gsp antag, RXFP1 antag)
COc1ccc(OC)c(-c2c3c([nH]c(=S)c2C#N)CCCC3)c1	none
COc1ccc(NC(=O)CSc2nc(-c3ccccc3)cc(-c3cc(OC)c(OC)c(OC)c3)c2C#N)c(OC)c1	none (no result: CCT modulator, MmCpn inh, gsp ag, gsp antag)
CCOC(=O)N1CCN(CCC(=O)Nc2cccc(Br)c2)CC1	CCT modulator -95.6!
O=C(Nc1ccc(-n2cccc2)cc1)C1CC1	gsp antag 11.2µM
Cc1cc(C)nc(SCC(=O)c2ccc(F)cc2)n1	gsp ag inconclusive
CCOC(=O)N1CCN(Cc2nc3cc(NC(=O)c4ccco4)ccc3n2C)CC1	CCT modulator -58
COc1ccccc1/C=C/C(=O)c1ccccc1	none
CCc1cccc2c(C(=O)COC(=O)[C@@H]3CC(O)CN3S(=O)(=O)c3ccccc3[N+](=O)[O-])c[nH]c12 (stereo not given in full)	RXFP1 antag -80.0 (no result: RXFP1 ag)
COc1ccccc1Oc1ccc2c(c1)C(=O)N(c1cccc3ncccc13)C2=O	gsp antag inconclusive, RXFP1 antag -88.9
COc1ccccc1Oc1ccc2c(c1)C(=O)N(c1cccc(O)c1)C2=O	gsp antag inconclusive
Cc1csc(Sc2nc3c(c(=O)[nH]c(=O)n3C)n2Cc2ccccc2Cl)n1	gsp antag 39.8µM
Cc1cccc(N2CCN(S(=O)(=O)c3ccc4oc(=O)c5ncn(C)c5c4c3)CC2)c1C	none (no result: CCT modulator, MmCpn inh, gsp ag, gsp antag)
COC(=O)/C=C1\N/C(=N\c2nc(C)cc(C)n2)N(c2ccccc2)C1=O	CCT modulator -38.1
O=C1/C(=C/c2ccc(O)c(O)c2)Oc2cc(O)ccc21	none
CCOC(=O)c1ccc(NC(=O)C23CCC(C)(C(=O)O2)C3(C)C)cc1 (stereo not given)	CCT modulator -38, gsp ag inconclusive
CC(=O)c1ccc2c(c1)N(C)c1ccccc1S2	none
Cc1ccc(CNC(=O)c2ccc(Cn3nc(C)cc3C)o2)cc1	CCT modulator -73, RXFP1 antag -117
O=C(C1=C(O)C(=O)N(CCc2ccccc2)C1c1ccncc1)c1cc2ccccc2o1 (stereo not given)	RXFP1 ag 14.1µM
CCCC1=Nc2cc(C(=O)NCc3ccccc3)ccc2Sc2ccccc21	none (no result: CCT modulator, MmCpn inh, gsp ag, gsp antag)
Cc1ccc(Cl)c2c1=NC(=O)C=2c1[nH]c(=S)[nH]c1O	gsp ag inconclusive, RXFP1 antag -108.6
